Measurements published in the supplement of paper PMC4840960.

system: E18 rat cortical neuron-glia co-culture; experiment: myelination (MBP fiber length per Olig2+ nucleus), % of 1 µM DAPT response (DMSO = 0) (% of DAPT); higher = more myelination, active = 50 or more; details: 5 µM; treatment time: 8 days (DIV5-DIV13)
In short: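 Library compounds at 1 or 5 µM in myelination medium were applied from DIV5 to DIV13 to papain-dissociated E18 rat cortical co-cultures seeded at 20,000 cells/well on poly-d-lysine/laminin 96-well plates. Fixed cells (4 % paraformaldehyde) were immunostained for MBP and Olig2 with DAPI, and four 10X fields were analysed in each duplicate well. Continuous straight MBP fiber length per Olig2+ nucleus was set to 0 for 0.1 % DMSO and to 100 for a 1 µM positive control.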

myelination, active:
COc1cc(CNC(=O)CCCC/C=C\C(C)C)ccc1O [Zucapsaicin] 98.2

myelination, inactive:
Cc1nc2n(c(=O)c1CCN1CCC(c3noc4cc(F)ccc34)CC1)CCCC2 [Risperidone] -15.1
CN(C)CCCSc1ccccc1NC(=O)/C=C/c1ccccc1 [Cinanserin] 9.08
CCCOc1ccc(C(=O)OCCN(CC)CC)cc1N [Proxymetacaine] -12.1
CC(=O)OCC(CCn1cnc2cnc(N)nc21)COC(C)=O [Famciclovir] -2.76
CN(C)CC/C=C1/c2ccccc2COc2ccc(CC(=O)O)cc21 [Olopatadine] -5.94
Nc1nc(Cl)nc2c1ncn2[C@@H]1O[C@H](CO)[C@@H](O)[C@H]1O [2-Chloroadenosine] -10.5
CCOC(=O)[C@H](CCc1ccccc1)N[C@@H](C)C(=O)N1Cc2ccccc2C[C@H]1C(=O)O [Quinapril] -6.78
O=C1c2c(O)cc(O)cc2O[C@H](c2ccc(O)c(O)c2)[C@H]1O [Distylin] 0.864
COc1ccc2[nH]c([S+]([O-])Cc3ncc(C)c(OC)c3C)nc2c1 (stereo not drawn) [Omeprazole] -4.44
CO[C@H]1/C=C/O[C@@]2(C)Oc3c(C)c(O)c4c(c3C2=O)C2=NC3(CCN(CC(C)C)CC3)NC2=C(NC(=O)/C(C)=C\C=C\[C@H](C)[C@H](O)[C@@H](C)[C@@H](O)[C@@H](C)[C@H](OC(C)=O)[C@@H]1C)C4=O [Rifabutin] -11.2
CCc1ccc(CCOc2ccc(CC3SC(=O)NC3=O)cc2)nc1 (stereo not drawn) [Pioglitazone] -17.1
CC(=O)OCC(=O)[C@@]1(O)CC[C@H]2[C@@H]3CCC4=CC(=O)CC[C@]4(C)[C@H]3C(=O)C[C@@]21C [Cortisone acetate] -20.1
C[C@]12CCC(=O)C=C1CC[C@@H]1[C@@H]2[C@@H](O)C[C@@]2(C)[C@H]1CC[C@]2(O)C(=O)CO [Hydrocortisone] -10.2
O=C(O)CCNC(=O)c1ccc(/N=N/c2ccc(O)c(C(=O)O)c2)cc1 [Balsalazide] -9.22
OCCOCCN1CCN(C2=Nc3ccccc3Sc3ccccc32)CC1 [Quetiapine hemifumarate] -19.9
COc1cc(N)c(Cl)cc1C(=O)NC1CCN(CCCOc2ccc(F)cc2)CC1OC (stereo not drawn) [Cisapride] -10.2
O=C(NCCN1CCOCC1)c1ccc(Cl)cc1 [Moclobemide] -5.22
CCC(=O)NS(=O)(=O)c1ccc(-c2c(-c3ccccc3)noc2C)cc1 [Parecoxib] 1.22
CC(C)c1ccc2oc3nc(N)c(C(=O)O)cc3c(=O)c2c1 [Amlexanox] 0.757
NS(=O)(=O)c1cc2c(cc1C(F)(F)F)NCNS2(=O)=O [Hydroflumethiazide] -13.7
CN(C)CCCN1c2ccccc2Sc2ccc(Cl)cc21 [Chlorpromazine] -2.13
Cc1ncc([N+](=O)[O-])n1CC(O)CCl (stereo not drawn) [Ornidazole] -1.4
Cc1cc2c(s1)Nc1ccccc1N=C2N1CCN(C)CC1 [Olanzapine] -13.5
Cc1cn([C@H]2C=C[C@@H](CO)O2)c(=O)[nH]c1=O [Stavudine] -8.63
CC1=C(C/C=C(\C)CCC[C@H](C)CCC[C@H](C)CCCC(C)C)C(=O)c2ccccc2C1=O [Phylloquinone] -10.2
CCOC(=O)c1ncn2c1CN(C)C(=O)c1cc(F)ccc1-2 [Flumazenil] -19.8
CCc1oc2ccccc2c1C(=O)c1cc(Br)c(O)c(Br)c1 [Benzbromarone] -9.52
C[C@H]1COc2c(C3(N)CC3)c(F)cc3c(=O)c(C(=O)O)cn1c23 [Pazufloxacin] 17.6
O=C(O)CCc1nc(-c2ccccc2)c(-c2ccccc2)o1 [Oxaprozin] -14
CCc1cccc2c3c([nH]c12)C(CC)(CC(=O)O)OCC3 (stereo not drawn) [Etodolac] 16.1
CCN1CCCC1CNC(=O)c1cc(S(N)(=O)=O)ccc1OC (stereo not drawn) [Sulpiride] -10.8
CC1(C)O[C@@H]2C[C@H]3[C@@H]4C[C@H](F)C5=CC(=O)C=C[C@]5(C)[C@@]4(F)[C@@H](O)C[C@]3(C)[C@]2(C(=O)CO)O1 [Fluocinolone Acetonide] 6.47
